Assay results as given in PubChem BioAssay AID1962 (The Scripps Research Institute Molecular Screening Center, 2009).
Among all 300,000 compounds or so, about 2,500 (0.83%) were called active.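 The calls were made as follows: active = inhibition above the mean of all tested compounds plus 3 SD, set per screening campaign (cut at about 24% in these data); inactive = the rest.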 Only a selection was taken, and actives are over-represented in it overall.

Tested on: tRNA 2'-phosphotransferase TPT1 (Candida albicans SC5314)
Test: tRNA 2'-phosphotransferase blockers, C. albicans – biochemical, fluorescence polarization, primary screen (AID 1962);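 also: plate controls were DMSO alone for no effect and ferristatin control at 100 nM for full effect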
Settings: recombinant caTPT1, FP RNA substrate dephosphorylation; at 5 µM; hits give high values

inhibition, inactive:
O=C1CN(C(=O)c2ccccc2F)C(c2ccc(F)cc2)c2cc(F)ccc2N1 (stereo not drawn) 0.25%
O=C(c1cccc(Br)c1)N1CCN(C2=NS(=O)(=O)c3ccccc32)CC1 0.45%
Oc1ccc(N=Cc2sc3ccccc3c2Cl)cc1 -0.62%
N#CCc1ccc(NC(=O)c2ccccc2C(=O)Nc2ccc(CC#N)cc2)cc1 -2.77%
O=C(c1cc(-c2ccc(F)cc2)on1)N1CCN(c2ccc(F)cc2)CC1 -5.93%
CCOC(=O)NC(=O)/C(C#N)=C\c1ccccc1 -1.78%
COC(=O)c1c(C)oc(C)c1S(=O)(=O)Nc1ccc(C(C)C)cc1 -2.31%
OCC[C@H]1C[C@H](O)[C@@H](O)[C@]2(CCc3ccccc3O2)O1 -0.81%
CC(C)CN1CCNC(=O)C1CC(=O)N(C)CC1CCOCC1 (stereo not drawn) -5.14%
O=C(CSc1nnc(Nc2ccccc2)s1)Nc1cccnc1Cl -0.7%
CCOC(=O)c1oc2c(CN3CCN(CCO)CC3)c(O)c(CC)cc2c(=O)c1-c1nc2ccccc2s1 -0.54%
Cc1ccc(CSCC(=O)N(C)CC(=O)Nc2cccc(F)c2)cc1 1.31%
CCN(CC)C(=O)C(=O)Nc1cccc(Br)c1 -2.63%
COc1ccc(C2=NN(C(C)=O)C(c3ccccc3)C2)cc1 (stereo not drawn) -4.9%
Cc1ccc2[nH]c(=O)c(CC=C(Cl)Cl)c(C)c2c1 1.23%
CC(=O)N1N=C(c2ccncc2)OC1(Cc1ccccc1)Cc1ccccc1 -0.93%
CC(=O)Nc1ccc(S(=O)(=O)NCC(=O)OCc2cc(=O)oc3ccc4ccccc4c23)cc1 2.61%
CC(N=Cc1nc(-c2ccccc2)oc1O)c1ccccc1 (stereo not drawn) 2.4%
NS(=O)(=O)c1ccc(CNC(=O)c2cnccn2)cc1 -3.97%
N#CC(C#N)=CN=c1ccn(Cc2ccc(Cl)cc2Cl)cc1 0.38%
O=C(CNC(=O)c1ccc(F)cc1)c1ccccc1 5.07%
Cc1cc(NC(=O)CCS(=O)(=O)c2ccc(F)cc2)no1 -4.5%
CCn1c(CC(=O)Nc2ccc(C)cc2)nnc1SCC(=O)Nc1nc(C)cs1 2.53%
CNC(=S)NNC(=O)c1oc2nc(-c3ccccc3)cc(-c3ccco3)c2c1N 5.89%
COCCN(C(=O)c1ccccc1F)c1c(N)n(Cc2ccccc2)c(=O)[nH]c1=O 1.87%
CCc1ccnc(NS(=O)(=O)c2ccc3c(c2)OCCO3)c1 -1.71%
O=C(NCc1ccccc1)C(=O)NCC1OCCN1S(=O)(=O)c1ccc(Br)cc1 (stereo not drawn) -2.5%
CCC(C)Sc1nc(C)nc2c1c(=O)n(C)c(=O)n2C (stereo not drawn) -1.63%
CCOC(=O)[C@H]1[C@H]2COc3ccc(OC)cc3[C@@H]2N2C(=O)c3ccc(F)cc3NC(=O)[C@@]12C 0.85%
O=C1NCCn2nc3ccccc3c21 -3.31%
COCCCn1c(-c2cccs2)nc2nc3ccccc3nc21 -0.91%
COCCn1cnc2c1c(=O)n(CC(=O)NN)c(=O)n2Cc1ccccc1 -3.43%
COc1cc(=O)[nH]c(=O)n1C(=O)Cc1ccccc1 1.99%
CN(C)C1=NC[C@H](Cc2ccccc2)N1CCc1ccc(F)cc1 -4.71%
CCCCCCCCn1c2c(c(=N)c3c1CCC3)CCCC2 -2.44%
COc1ccc(C(=O)N/N=c2\oc3ccccc3cc2C(N)=O)cc1 4.71%
CCC(c1nnnn1Cc1ccccc1)N(Cc1cc2cc(OC)ccc2[nH]c1=O)CC1CCCO1 (stereo not drawn) -1.86%
Cc1ccccc1S(=O)(=O)N1[C@@H](c2cccc(Cl)c2)C(C(=O)O)=CC[C@H]1c1ccc(Cl)cc1 -1.82%
CCOC(=O)c1cc(NC(=O)c2ccc(Cl)cc2)c(=O)oc1-c1ccccc1 -4.37%
O=C(O)CCCC(=O)Nc1ccc(Oc2cccc(C(F)(F)F)c2)nc1 -1.11%
Cc1cc(C)n(CCC(=O)N2CCN(S(=O)(=O)c3ccc(C)c(C)c3)CC2)n1 -1.67%
CN1CCCN(C(=O)C2CCCCC2)CC1 1.49%
COc1ccc(OC)c2[nH]c(=O)c(CCNC(=O)C(C)(C)C)cc12 1.81%
O=[N+]([O-])c1ccc(N2CCN(c3ccc(O)cc3)CC2)c(Cl)c1 1.48%
Cc1ccc(Nc2nnc(SCC(=O)c3cc4ccccc4o3)s2)cc1C 9.66%
O=C(Nc1cccc(F)c1)c1cc(-c2ccco2)nc2ccccc12 14.1%
CC(=O)N/C(=C/c1ccc(Cl)cc1)C(=O)NCCc1c[nH]c2ccccc12 -3.35%

inhibition, active:
Cc1c(-c2ccccc2)cn2c1-c1ccc(C)n1CC2 49%
CSC1=N/C(=C\C=C\c2cccs2)C(=O)S1 35.6%
Cc1cc(C)c(/C=C2\C(=O)Nc3ccccc32)[nH]1 101%
CC1CCN(C(=O)c2ccc3c(c2)NC(=O)CN3)CC1 147%
CCN(CC)c1ccc2cc(C(N)=O)/c(=N\NC(=O)c3ccncc3)oc2c1 133%
COC(=O)c1[nH]c2cccc(C)c2c1NC(=O)CN1CCCc2ccccc21 29%
CN1C(=O)/C(=C\c2ccc(-c3ccccc3)o2)SC1=S 47%
COc1cc(/C=C2/C(=O)NN(c3cccc(Cl)c3)C2=O)cc(Br)c1O 130%
CCN1/C(=C/c2ccc3ccc(C)cc3[n+]2CC)Sc2ccccc21 49.5%
Cc1cccc2cc3c(N)c(C(=O)N4CCCc5ccccc54)sc3nc12 45.2%
CC(C)c1ccc(Nc2nnc(SCC(=O)c3nnc(-c4ccccc4)o3)s2)cc1 42%
